Test results reported in PubChem BioAssay (NCI).
The panel holds about 83,000 compounds, 20% with a hit somewhere; the sample as a whole holds those more often.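 How to read the values: 0–100, growth inhibition (40 = 60% inhibited); 0, no net growth; -100 to 0, cell death (-40 = 40% of starting cells died; -100 = all dead).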 Activity calls are given as the source filed them. Rule for the calls: active = growth percent below 10; inactive = the rest.

How the values were obtained:
Assay in all cases: NCI-60 one-dose screen, 48 h (100 = growth as untreated, 0 = no growth, -100 = all killed)
Conditions in all cases: 10 µM unless noted
SR leukemia = tested on: SR leukemia
RPMI-8226 leukemia = tested on: RPMI-8226 leukemia
OVCAR-8 ovarian = tested on: OVCAR-8 ovarian
OVCAR-5 ovarian = tested on: OVCAR-5 ovarian
OVCAR-4 ovarian = tested on: OVCAR-4 ovarian
IGROV1 ovarian = tested on: IGROV1 ovarian
OVCAR-3 ovarian = tested on: OVCAR-3 ovarian
HS 578T breast = tested on: HS 578T breast
NCI/ADR-RES ovarian = tested on: NCI/ADR-RES ovarian
SK-OV-3 ovarian = tested on: SK-OV-3 ovarian

Measured: growth

COc1ccc(C2CC(c3ccccc3)=NN2c2nc(C)c(C(C)=O)s2)cc1 (stereo unspecified)
inactive: SR leukemia 97.7% | RPMI-8226 leukemia 99% | OVCAR-8 ovarian 101% | OVCAR-5 ovarian 105% | OVCAR-4 ovarian 97.1% | IGROV1 ovarian 103% | OVCAR-3 ovarian 98.5% | HS 578T breast 93.3% | NCI/ADR-RES ovarian 102%

C/C(=N\NC(N)=S)c1nc2ccc(Cl)cc2[nH]1
inactive: SR leukemia 30.5% | RPMI-8226 leukemia 57.6% | OVCAR-8 ovarian 39.1% | OVCAR-5 ovarian 69.8% | OVCAR-4 ovarian 32.3% | SK-OV-3 ovarian 47.1% | IGROV1 ovarian 58.9% | OVCAR-3 ovarian 50.1% | NCI/ADR-RES ovarian 31.1%

COc1cc2c(cc1OC)-c1ccc3cc4c(cc3c1N(CCN1CCCC1)C2)OCO4
inactive: OVCAR-5 ovarian 30% | OVCAR-4 ovarian 33.8% | OVCAR-3 ovarian 15.3% | HS 578T breast 16.2% | NCI/ADR-RES ovarian 60.7%
active: SR leukemia 1.64% | RPMI-8226 leukemia -36.2% | OVCAR-8 ovarian 6.81% | SK-OV-3 ovarian -13.5% | IGROV1 ovarian 4.12%

C[N+](C)(C)CCOC(OCC[N+](C)(C)C)(c1ccccc1)c1ccccc1
inactive: SR leukemia 89.5% | RPMI-8226 leukemia 106% | OVCAR-8 ovarian 105% | OVCAR-5 ovarian 104% | OVCAR-4 ovarian 107% | SK-OV-3 ovarian 103% | IGROV1 ovarian 124% | HS 578T breast 115% | NCI/ADR-RES ovarian 97.9%

CCCCN1CCN(c2ccc3nc(-c4ccc5nc(-c6ccc(OCC)c(OCC)c6)[nH]c5c4)[nH]c3c2)CC1
active: RPMI-8226 leukemia -25.4% | OVCAR-8 ovarian -11.9% | OVCAR-4 ovarian -77.4% | OVCAR-3 ovarian -87.3%
inactive: SR leukemia 14.3% | OVCAR-5 ovarian 37.7% | IGROV1 ovarian 15.1% | HS 578T breast 35.2% | NCI/ADR-RES ovarian 73%

CC(=O)c1ccc2c(c1)CCN2
inactive: SR leukemia 93.4% | RPMI-8226 leukemia 94.7% | OVCAR-8 ovarian 99.5% | OVCAR-5 ovarian 101% | SK-OV-3 ovarian 99.9% | IGROV1 ovarian 117% | OVCAR-3 ovarian 124% | HS 578T breast 114% | NCI/ADR-RES ovarian 110%

Cc1c(C(=O)O)nnn1-c1nccs1
inactive: SR leukemia 101% | RPMI-8226 leukemia 93% | OVCAR-8 ovarian 91.6% | OVCAR-5 ovarian 104% | SK-OV-3 ovarian 90.8% | IGROV1 ovarian 104% | OVCAR-3 ovarian 106% | HS 578T breast 86.9% | NCI/ADR-RES ovarian 103%

COc1cc(NC(=O)c2cccc(-c3cc(=O)c4c(O)c(OC)c(OC)cc4o3)c2)cc(OC)c1OC
active: HS 578T breast -3.91%
inactive: SR leukemia 54.4% | RPMI-8226 leukemia 27% | OVCAR-8 ovarian 23.1% | OVCAR-5 ovarian 77.4% | IGROV1 ovarian 70.4% | OVCAR-3 ovarian 23.8% | NCI/ADR-RES ovarian 49.4%

Fc1ccc(Nc2nc(Nc3ccc(-c4nc5ccccc5[nH]4)cc3)c3cn[nH]c3n2)cc1
active: SR leukemia -21.1% | RPMI-8226 leukemia 1.66%
inactive: OVCAR-8 ovarian 56.8% | OVCAR-5 ovarian 106% | SK-OV-3 ovarian 90.3% | IGROV1 ovarian 81.6% | OVCAR-3 ovarian 20.3% | HS 578T breast 93.5% | NCI/ADR-RES ovarian 67.5%
